# High-throughput results (PubChem)
# Compounds with a hit are over-represented: about 8.7% of the library has one in this group of screens.
# 12-LOX inh: ALOX12 (human) lipoxygenase inhibition | P18054 | Potency, µM (top dose mostly 108 µM), without a hit: top-dose activity change, negative = inhibition, usual class: inhibitors | 1.1% of 580,000 active | purified 12hLO, xylenol orange hydroperoxide absorbance; note: % is set by controls: 0 for no effect and ±100 for the full control effect
#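 Purified human 12hLO at 150 nM in 25 mM Hepes, 0.01% Triton X-100, pH 7.0, preincubated 15 min at room temperature with compound. Reaction started with 40 uM arachidonic acid, 30 min at room temperature. Hydroperoxide measured by Fe-xylenol orange, 573/405 nm absorbance ratio.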
# BAZ2B block: inhibitors of human BAZ2B bromodomain. Q9UIF8. AlphaScreen BAZ2B-H3K14Ac peptide displacement. Potency, µM (doses to about 114 µM), for the others: top-dose activity change, negative = inhibition, most hits filed as inhibitors. 4.4% of 360,000 active; note: % is set by controls: 0 for no effect and ±100 for the full control effect; nearly all actives have a fitted effect of over 60% in size
#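 AlphaScreen displacement: compounds (up to 110uM) incubated 30 min at room temperature with a preformed 50 nM BAZ2B/50 nM biotinylated H3K14Ac peptide complex in PBS pH 7.4 with Tween-20. Donor and acceptor beads at 10 ug/mL final added, 20 min light-protected before reading.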
# Sfp inh: blocks B. subtilis Sfp PPTase activity; Q9F4F7; Potency, µM, inactives show largest response in the series, negative = inhibition, hits mostly inhibitors; 3.5% of 310,000 active; Biochemical Sfp PPTase activity, qHTS;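 note: the enzyme is Sfp with the accession as filed and its product quenches rhodamine fluorescence; 0% = enzyme reaction without inhibitor and -100% = no enzyme wells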
#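 Compounds were incubated with enzyme (final 15 nM) for 15 min at room temperature before substrate addition started the reaction. Fluorescence at 525 nm excitation, 598 nm emission was recorded immediately and after 30 minutes.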
# JMJD2A Tudor: inhibitors of human JMJD2A Tudor domain; AlphaScreen JMJD2A-Tudor / H3K4me3 peptide binding; 4.4% of 390,000 active; O75164; Potency, µM (series often up to 114 µM), for inactives: at the highest dose activity change, negative = inhibition, hits mostly inhibitors; note: % is set by controls: 0 for no effect and ±100 for the full control effect; nearly all actives have a fitted effect of over 50% in size
# HP1b chromo inh: HP1-beta chromodomain-methylated histone interaction inhibition; P83916; AlphaScreen HP1-beta / biotin-H3K9me3 peptide binding; Potency, µM (series often up to 114 µM), for the others: top-dose activity change, negative = inhibition, hits mostly inhibitors; 0.56% of 390,000 active; AID 540317; note: nearly all actives have a fitted effect of over 70% in size
# Target sequence (P83916 whole entry, looked up): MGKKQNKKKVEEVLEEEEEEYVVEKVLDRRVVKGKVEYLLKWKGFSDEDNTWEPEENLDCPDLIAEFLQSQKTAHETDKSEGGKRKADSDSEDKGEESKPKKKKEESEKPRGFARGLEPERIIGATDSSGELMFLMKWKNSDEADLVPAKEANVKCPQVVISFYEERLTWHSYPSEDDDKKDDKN
#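 HP1-beta protein (50 nM final) preincubated 30 min at room temperature with biotinylated H3(1-18)K9me3 peptide (50 nM) in PBS pH 7.4, 0.01% Tween-20, then compound added for 30 min. AlphaScreen streptavidin donor/nickel chelate acceptor beads (10 ug/mL final), 30 min dark, luminescence read.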
# G9a block: blocks human histone lysine methyltransferase G9a | Potency, µM (highest dose often 102 µM), inactives show at the highest dose activity, negative = inhibition, most hits filed as inhibitors | G9a H3K9 monomethylation, AlphaScreen, 2 h | 8.8% of 350,000 active; note: % is set by controls: 0 for no effect and ±100 for the full control effect; nearly all actives have a fitted effect of over 75% in size
# Target sequence (Q96KQ7 913-1193 limits assumed): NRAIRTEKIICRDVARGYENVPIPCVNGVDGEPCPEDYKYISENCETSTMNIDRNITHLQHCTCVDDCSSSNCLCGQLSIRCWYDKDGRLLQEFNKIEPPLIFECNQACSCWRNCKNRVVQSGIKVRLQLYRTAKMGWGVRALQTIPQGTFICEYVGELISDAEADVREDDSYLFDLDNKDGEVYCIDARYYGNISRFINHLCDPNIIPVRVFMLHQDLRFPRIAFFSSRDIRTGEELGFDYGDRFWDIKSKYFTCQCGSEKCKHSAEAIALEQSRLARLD
#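 G9a (20 nM) preincubated 15 min RT with compounds, then 500 nM biotinylated H3K9 peptide and 20 uM SAM added; 2 h RT reaction. Monomethyl-H3K9 product detected by AlphaScreen with anti-H3K9me1 antibody, streptavidin donor and anti-rabbit IgG acceptor beads.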
# Numbers without * were called inactive; ? = inconclusive; nt = not tested or not shown; [ ] = dose if it differs, or a comment. Calls come from the whole dose curve; as a rule, active = well fitted curve in the direction sought with a large enough effect; inconclusive = small, poorly fitted or top-dose-only effect, or another doubt; inactive = no such curve, though single readings can be large; an effect the other way counts as inactive or inconclusive. Potency is the fitted concentration of half-maximal effect.
SMILES,12-LOX inh,BAZ2B block,Sfp inh,JMJD2A Tudor,HP1b chromo inh,G9a block
O=C(O)c1cc(-c2ccc(N3CCOCC3)cc2)nn1-c1ccccc1Cl,-7%,nt,?,?,31%,56µM*
CC(=O)c1ccc(NC(=O)/C=C/c2ccc(C)o2)cc1,-15%,?,nt,50µM*,?,11µM*
C/C=C(\C)CN1C[C@@H](NC(=O)Cn2ccnc2C)C[C@H]1C(=O)NCC,49%,nt,nt,nt,nt,nt
Cc1cc(CSCC(=O)Nc2ccc(C(F)(F)F)cc2)no1,2%,nt,nt,nt,nt,nt
Cc1ccc(S(=O)(=O)N2CCC(N3CCC(C)CC3)CC2)cc1,?,?,-8%,1.6µM*,?,25µM*
O=C(NC[C@H]1O[C@@H](CO)[C@@H](O)[C@H]1N1CCCC1)c1ccccc1,11%[176 µM],nt,nt,nt,nt,nt
CN1CCc2c1nc1ccccc1c2NC(=O)CN1CCCC1,6%,?,-21%,5.6µM*,-16%,nt
O=C1C(=O)N(Cc2cccnc2)C(c2cccc(O)c2)/C1=C(\O)c1ccc2c(c1)OCCO2 (stereo not drawn),-21%,?,5%,13%,33%,35µM*
COC(=O)c1ccc(N2CCCCC2)c(NS(=O)(=O)c2ccc(C)cc2)c1,3%[57.4 µM],9%,-4%,6%,32%,5%
COc1cccc(/C=N/n2c(-c3n[nH]c4c3CCC4)n[nH]c2=S)c1OC,0%,-16%,?,3.2µM*,?,2.5µM*
CC(C)(O)CCc1cccc(C(=O)NC2CCN(S(C)(=O)=O)CC2)c1,22%,nt,nt,nt,nt,nt
CCN(C(=O)CSc1nnc(C)n1Cc1ccccc1)C1CCS(=O)(=O)C1 (stereo not drawn),?,-9%,-1%,1%[11.4 µM],45%,25µM*
CCOC(=O)c1sc(-c2ccc(Cl)cc2)nc1O,99%,-18%,-22%,12%,47%,10%
CC1=C(C(=O)Nc2ccccc2)C(c2ccco2)C(C#N)=C(SCC(=O)OC(C)C)N1 (stereo not drawn),nt,nt,6%,-10%,32%,-15%[59 µM]
Cc1ccc(C(=O)Nc2nc3ccc(S(=O)(=O)N(C)C)cc3s2)cc1C,-36%,nt,nt,nt,nt,nt
Cc1ccc(CNC(=O)Nc2ccc(OC(F)(F)F)cc2)n1C,?,?,6%,-35%,-3%,50µM*
Cc1ccccc1NC(=O)CN(Cc1ccc2c(c1)OCO2)C1CCCC1,-5%,nt,nt,nt,nt,nt
COc1cc(CN2CCC(C(=O)NC(c3ccc(F)cc3)c3ccc4ccccc4n3)CC2)cc(OC)c1 (stereo not drawn),-28%,nt,nt,nt,nt,nt
COc1ccc(CN2C(=O)c3cccnc3C2=O)cc1S(=O)(=O)NCc1ccc(C)cc1,12%,79µM*,15%,-14%,52%,-24%
CCN1C(=O)C2CC3(CCN(C(=O)Cc4ccccc4)CC3)CN2C1=O (stereo not drawn),-2%,nt,nt,nt,nt,nt
CCCN1C(=O)C(C)=C(C)C1c1cn(C)c2ccccc12 (stereo not drawn),-27%,nt,nt,nt,nt,nt
COc1ccc(CN2CCc3ccccc3C2)c(OC)c1,?,?,-19%,2.8µM*,?,-128%[59 µM]
Cc1cccc(Nc2nc(-c3ccccc3)cs2)c1C,-12%,nt,nt,nt,nt,nt
Nc1nc2n(n1)C(=O)CC(c1ccccc1[N+](=O)[O-])N2 (stereo not drawn),2%,-4%,5%,-7%,52%,-8%
COc1ccccc1CNC(=O)Cc1c(C)c2ccc(OC)c(OC)c2oc1=O,-5%,nt,nt,nt,nt,nt
SMILES,12-LOX inh,BAZ2B block,Sfp inh,JMJD2A Tudor,HP1b chromo inh,G9a block
CCC(C)(C)c1nnc(NC(=O)C2CCN(C(=O)c3ccco3)CC2)s1,?,?,-101%,35µM*,?,1.8µM*
CC(=O)Nc1ccc(N2Cc3ccccc3C2)cc1,?,79µM*,-5%,-33%,5%,nt
O=C(Nc1nc(-c2ccc(F)cc2)cs1)C1CCN(C(=O)c2ccc(F)cc2)CC1,?,0%,nt,-23%,11%,35µM*
COc1ccc(C(=O)NCC(=O)Nc2ccccc2)cc1OC,455%,47%,9%,-13%,18%,22%[59 µM]
Cc1ccc2c(CN(C)CCOc3ccccc3C)cc(=O)oc2c1,-9%,nt,nt,nt,nt,nt
CC1CCCCN1Cc1c(O)ccc2c(=O)c(-c3ccc(Br)cc3)coc12 (stereo not drawn),-21%,-13%,8%,-7%,23%,-6%
Cc1ccsc1CN(CC1CCCO1)C(=O)COc1ccccc1 (stereo not drawn),-2%,nt,nt,nt,nt,nt
CC(C)[C@H](NC(=O)c1c(F)cccc1F)C(=O)OCc1ccc(C(N)=O)cc1,-19%,nt,nt,nt,nt,nt
COc1cc(NC(=S)Nc2cccnc2)cc(OC)c1,?,-25%,?,-10%,-16%,16µM*
Cc1ccc2cc(C(c3nnnn3C3CCCC3)N(Cc3ccco3)Cc3cccs3)c(=O)[nH]c2c1 (stereo not drawn),?,-6%,-11%,-7%,10%,28µM*
COc1ccc(C)cc1N(C(=O)c1ccc(C#N)cc1)C1=NC(C)(C)CS1,0%,-20%,-5%,0%,29%,28µM*
CCNc1ccc(S(=O)(=O)NCCN(C)C)cc1[N+](=O)[O-],1%,nt,8%,0%,9%,-4%
Cc1cc(C)c(OCCN2CCCC2)c(Cl)c1,-11%,-32%,-16%,-100%,-22%,45µM*
Cc1nc(CN2CCN(S(=O)(=O)c3c(Cl)cc(Br)cc3Cl)CC2)cs1,?,79µM*,nt,35µM*,0%,22µM*
Cc1ccc(N=Nc2c(C)[nH][nH]c2=O)c(C)c1,-26%,?,3%,?,-24%,?
